Screening results as filed in PubChem.
A selection: hits, their analogues and other compounds. The true share with any hit is near 1%.
Hsp70 act: Hsp70 transcriptional activation, primary screen. HeLa Hsp70 promoter luciferase reporter, luminescence; scaled: vehicle 0, proteasome-inhibitor control 100%. activation, % at 10 µM. actives 0.04% (n = 200,000);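 active = activation above the mean across all tested compounds plus 3 SD, cutoff set per campaign, cut at about 5.5% in these data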;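 note: 100% = MG132 at 30 µM as the positive control and 0% = DMSO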
HSV augment: HSV replication enhancement; actives 0.005% (n = 220,000); HSV replication augmentation in cells, fold increase; AID 1956; maximum fold increase; in the data active = maximum fold increase above about 1.5; inconclusive = no clear call, values can overlap the other calls; tested in PC3 cells
S1P4 ag: agonists of human S1P4 receptor; O95977; S1P4-expressing cell line, agonist reporter assay; activation, % at 4.98 µM; actives 0.35% (n = 220,000); AID 1509; in the data active = activation above about 11%;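 note: 0% = DMSO vehicle and 100% = reference agonist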
Target sequence (O95977 whole entry, looked up): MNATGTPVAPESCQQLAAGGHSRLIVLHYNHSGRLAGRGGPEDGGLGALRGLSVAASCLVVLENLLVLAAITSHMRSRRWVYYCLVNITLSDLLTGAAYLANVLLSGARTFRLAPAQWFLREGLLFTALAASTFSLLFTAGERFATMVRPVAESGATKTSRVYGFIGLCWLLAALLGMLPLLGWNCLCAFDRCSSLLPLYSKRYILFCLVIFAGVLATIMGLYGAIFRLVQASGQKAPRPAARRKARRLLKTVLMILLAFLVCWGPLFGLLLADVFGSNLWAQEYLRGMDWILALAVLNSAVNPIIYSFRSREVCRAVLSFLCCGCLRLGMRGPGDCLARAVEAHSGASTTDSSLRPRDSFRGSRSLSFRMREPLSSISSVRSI
TNF necrop inh: inhibitors of TNF-alpha induced necroptosis in Jurkat FADD-/- cells; actives 0.068% (n = 220,000); activation (protection from cell death), % at 10 µM; Jurkat FADD-/- TNF necroptosis rescue, ATP luminescence, 24 h; 0 = TNF only, 100 = no-TNF cells;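 active = activation, meaning protection from cell death, of at least 50% relative to plate controls; inactive = activation below 50%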;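 note: necroptosis triggered by 40 ng/mL TNF-alpha added together with compound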
S1P4 antagonist: antagonists of human S1P4 receptor. O95977. S1P4-expressing cells, antagonist mode, reporter read-out. inhibition, % at 4.98 µM. actives 0.26% (n = 220,000); in the data active = inhibition above about 29%;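 note: 0% = wells stimulated with agonist and 100% = vehicle wells without agonist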
L929 necroptosis: blocks zVAD induced death of L929 cells; L929 zVAD necroptosis rescue, ATP luminescence, 24 h; with zVAD 60 µM; viability rescue, % at 10 µM; actives 0.38% (n = 220,000);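 active = activation, scaled between plate controls, above about 75%, limit read from the data; inactive = activation under that limit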;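 note: 0% = zVAD with DMSO and 100% = DMSO alone without zVAD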
* hit, by the source's call; i = inactive; u = inconclusive; x = no result shown.

SMILES	Hsp70 act	HSV augment	S1P4 ag	TNF necrop inh	S1P4 antagonist	L929 necroptosis
CCOc1ccc2nc(NC(=O)Cn3[nH]c(=O)c4ccccc4c3=O)sc2c1	x	i	-0.1	-1.5	-11.6	0.6
N=c1oc2cc(O)ccc2cc1C(=O)Nc1ccccn1	-0.3	i	73.7*	-1.2	-52.3	1.1
COC(=O)c1sc(S(=O)(=O)N2CCC(C(=O)O)CC2)c(C(=O)OC)c1C	-0.1	i	2.8	0.0	7.3	83.3*
COc1cccc(NC(=O)c2cc(-c3cccnc3)nc3c(Cl)cccc23)c1	0.1	i	-0.4	-6.7	-0.4	83.8*
O=[N+]([O-])c1ccc(Nc2ccc(F)cc2)nc1	-0.3	i	0.0	73.1*	-13.3	3.6
O=C(NN1CCOCC1)c1ccc(Cl)s1	-0.5	i	-1.4	1.2	13.2	-1.0
COc1cc([N+](=O)[O-])ccc1NC(=O)CCCOc1cc(C)ccc1C	-0.5	i	1.4	-0.4	-9.2	1.3
CCn1c2ccccc2c2cc([N+](=O)[O-])ccc21	-0.5	i	-0.4	-0.2	-3.2	2.1
Cc1nc2ccc(NC(=O)c3cc([N+](=O)[O-])cc([N+](=O)[O-])c3Cl)cc2s1	-0.2	i	6.0	-3.3	66.1*	11.7
Nc1c(S(=O)(=O)c2ccccc2)csc1C(=O)O	-0.2	i	-0.3	0.4	-0.6	-1.8
CC(=O)Nc1nc(C)c(-c2csc(Nc3ccc(O)cc3)n2)s1	-0.2	i	-1.8	0.7	9.0	77.0*
c1ccc(-n2cnc3ccccc32)cc1	0.1	i	1.8	1.2	-20.6	74.9
CC1(C)C=C(c2ccc(O)cc2)CC(C)(C)N1	-0.3	i	20.0*	-0.3	13.9	-0.5
CC(=O)N(c1cccc(Cl)c1)c1nc(C)cc(C)c1C#N	x	i	0.1	5.1	-8.0	1.4
CC(=O)OC1C2CCC1C([N+]1(C)CCCCC1)CC2 (stereo not drawn)	-0.3	i	0.2	0.0	-4.5	-0.7
Cc1cccc(S(=O)(=O)Nc2cccc3c2C(=O)c2ccccc2-3)c1	-0.2	4.08*	-0.9	-2.6	8.7	-0.2
CCCC(=O)N1N=C(c2ccccc2)CC1c1cn(C)c2ccccc12 (stereo not drawn)	-0.5	i	0.0	2.1	-19.2	0.3
Cn1c(=O)c2c(nc(SCC(=O)NCC3CCCO3)n2Cc2ccc(F)cc2)n(C)c1=O (stereo not drawn)	-0.2	i	0.2	3.3	0.7	0.0
O=[N+]([O-])c1ccc(Nc2ccccc2)nc1	0.1	i	-1.3	90.2*	1.9	24.2
Cc1sc(NC(=O)c2cccs2)c(C(N)=O)c1C	0.1	i	0.8	-0.5	-2.2	75.0*
CCOC(=O)CSC1=Nc2ccccc2C2=NC(CC(=O)NCc3ccc4c(c3)OCO4)C(=O)N12 (stereo not drawn)	0.1	i	72.4*	0.4	10.5	1.7
CCOC(=O)C1CCCc2c1[nH]c1ccc(Cl)cc21 (stereo not drawn)	-0.4	i	-1.4	1.6	4.7	4.6
O=C(NCc1c(Cl)cccc1Cl)c1ccc2nnsc2c1	x	i	-0.2	58.3*	-1.2	0.5
CCOC(=O)C(=CNc1ccc(OC)cc1[N+](=O)[O-])C(=O)OCC	x	i	1.1	-7.6	1.0	-0.7
COCCN=c1scc(-c2cccs2)n1/N=C/c1ccc(O)c(O)c1O	-0.3	i	13.3*	-9.1	-15.8	2.1
CCCC/C=C/[C@H](c1ccccc1)[C@H](CO)Cc1cccnc1	x	i	x	x	x	x
COC(C(=O)Nc1ccc(Cl)cc1C)c1ccccc1 (stereo not drawn)	0.0	x	1.7	97.3*	1.1	-0.1
O=S(=O)(Nc1ccccc1)c1ccc2c(c1)CCO2	x	u	0.8	51.6*	3.7	9.3
O=C(Cn1nc([N+](=O)[O-])nc1Br)NC(c1ccccc1)c1ccccc1	-0.4	i	1.2	2.9	-4.5	0.9
CCCCCOCC1CC(C/C(C)=N/NC(N)=S)C(=O)O1 (stereo not drawn)	-0.2	i	1.1	-2.6	-4.3	-0.9
